Holding throughout (set-up): scale not given: direction of the effect not stated beside the values
For assay [1], the target named is Protein translocase subunit SecA (Escherichia coli (strain K12)) (UniProt P10408). The assay can be described thus: Assay to Identify E. coli SecA ATPase Inhibitors. Type of assay: functional. The following applies: 30 µM.
Assay [2] concerns the target T1, Ubiquitin-activating enzyme e1, putative (Leishmania donovani (strain BPK282A1)) (UniProt E9BSI1).
T1 sequence (whole entry): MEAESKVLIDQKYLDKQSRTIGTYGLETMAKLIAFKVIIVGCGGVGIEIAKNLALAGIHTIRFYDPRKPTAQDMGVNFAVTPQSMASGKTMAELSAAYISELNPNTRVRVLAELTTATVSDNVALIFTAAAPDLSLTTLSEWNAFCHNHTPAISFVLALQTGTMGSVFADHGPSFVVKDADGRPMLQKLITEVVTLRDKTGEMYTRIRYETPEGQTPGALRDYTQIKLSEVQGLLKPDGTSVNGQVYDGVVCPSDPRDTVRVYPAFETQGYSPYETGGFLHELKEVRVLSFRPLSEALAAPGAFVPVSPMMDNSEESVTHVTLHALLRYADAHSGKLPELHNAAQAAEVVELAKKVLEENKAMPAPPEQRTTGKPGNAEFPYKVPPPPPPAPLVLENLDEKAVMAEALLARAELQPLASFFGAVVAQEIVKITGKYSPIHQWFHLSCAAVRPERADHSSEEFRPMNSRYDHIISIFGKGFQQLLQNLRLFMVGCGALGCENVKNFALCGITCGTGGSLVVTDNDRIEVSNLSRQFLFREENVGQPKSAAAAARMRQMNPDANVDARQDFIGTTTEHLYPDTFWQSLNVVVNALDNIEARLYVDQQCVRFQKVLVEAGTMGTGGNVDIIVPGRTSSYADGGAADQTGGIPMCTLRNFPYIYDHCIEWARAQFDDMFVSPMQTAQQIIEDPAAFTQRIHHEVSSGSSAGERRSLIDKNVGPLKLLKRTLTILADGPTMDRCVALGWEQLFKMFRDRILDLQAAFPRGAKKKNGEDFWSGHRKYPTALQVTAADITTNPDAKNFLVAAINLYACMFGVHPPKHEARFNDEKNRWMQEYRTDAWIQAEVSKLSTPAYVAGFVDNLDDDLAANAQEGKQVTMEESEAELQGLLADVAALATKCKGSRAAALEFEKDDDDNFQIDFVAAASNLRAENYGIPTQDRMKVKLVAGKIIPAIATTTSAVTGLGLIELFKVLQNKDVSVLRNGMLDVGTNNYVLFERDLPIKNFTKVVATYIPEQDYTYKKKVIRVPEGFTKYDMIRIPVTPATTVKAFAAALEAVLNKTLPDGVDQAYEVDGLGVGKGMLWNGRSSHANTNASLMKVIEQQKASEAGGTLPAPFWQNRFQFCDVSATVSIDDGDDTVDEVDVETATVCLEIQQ
The assay can be described thus: Leishmania donovani Ubiquitin Activating Enzyme (LdE1). Type of assay: functional. As to conditions: 30 µM.

The target in assay [3] is AMP-activated protein kinase, AMPK (Homo sapiens) (UniProt P54646+O43741+P54619+Q9UGJ0+Q9Y478+Q13131+Q9UGI9). The assay can be described thus: AMP-dependent Kinase enzyme assay. An in vitro enzyme assay that detects ADP turnover that is directly proportional to AMPK activity. This uses naive AMPK that is activated during the assay with MK-8722. Type of assay: functional. As to conditions: 30 µM.

Assay [4] concerns the target Sialic acid-binding Ig-like lectin 9 (Homo sapiens) (UniProt Q9Y336). The assay can be described thus: Hs-Siglec9 ALPHAscreen SOP 20170721. The following applies: 10 µM.
The test system of assay [5] is Trypanosoma cruzi. The assay can be described thus: Trypanosoma cruzi phosphomannomutase and mannose-1-phosphate guanylyltransferase assay. Type of assay: functional. The following applies: 10 µM.
Assay [6] deals with T2, Arginase-2, mitochondrial (Homo sapiens) (UniProt P78540).
T2 sequence (whole entry): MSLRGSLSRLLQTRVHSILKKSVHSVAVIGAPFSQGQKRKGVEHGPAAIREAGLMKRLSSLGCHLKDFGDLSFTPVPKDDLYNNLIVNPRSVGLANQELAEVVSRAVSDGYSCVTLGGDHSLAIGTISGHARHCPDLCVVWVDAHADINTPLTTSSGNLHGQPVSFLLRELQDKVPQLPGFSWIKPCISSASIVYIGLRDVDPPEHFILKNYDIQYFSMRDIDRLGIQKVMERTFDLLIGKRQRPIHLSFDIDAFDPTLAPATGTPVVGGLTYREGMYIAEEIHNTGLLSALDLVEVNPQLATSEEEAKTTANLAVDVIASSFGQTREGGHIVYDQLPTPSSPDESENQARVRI
The assay can be described thus: in vitro enzyme assay to detect the production of urea directly proportional to the activity of Arginase II. Note: in the data most compounds retested in dose-response had high values. Type of assay: functional. The following applies: 33.3 µM.

Assay [7] addresses T3, Proteasome subunit beta (Trypanosoma cruzi) (UniProt O96673).
T3 sequence (whole entry): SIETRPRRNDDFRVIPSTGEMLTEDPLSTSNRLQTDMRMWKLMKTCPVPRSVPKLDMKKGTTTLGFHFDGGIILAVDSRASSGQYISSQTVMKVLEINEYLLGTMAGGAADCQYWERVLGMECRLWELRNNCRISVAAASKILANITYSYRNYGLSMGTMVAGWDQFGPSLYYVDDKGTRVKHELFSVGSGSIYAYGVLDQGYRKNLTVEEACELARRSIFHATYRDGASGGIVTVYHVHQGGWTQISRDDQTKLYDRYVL
The assay can be described thus: Trypanosoma cruzi proteasome chymotrypsin-like activity (TcProtChymo) assay. Note: in the data most compounds retested in dose-response had high values. Type of assay: functional. As to conditions: 9.37 µM.

Assay [8] is filed under the species Homo sapiens. The assay can be described thus: To identify inhibition of the IFN signalling (Jak-Stat) pathway via expression of an eGFP reporter gene under the control of an IFN-stimulated response element (ISRE) containing MxA promoter. Type of assay: functional. The following applies: 30 µM. Background: In a reporter assay the amount or activity of a reporter protein is the signal.

Assay [9] has as its target T4, Tyrosyl-tRNA synthetase, putative (Trypanosoma cruzi (strain CL Brener)) (UniProt Q4DSP6).
T4 sequence (whole entry): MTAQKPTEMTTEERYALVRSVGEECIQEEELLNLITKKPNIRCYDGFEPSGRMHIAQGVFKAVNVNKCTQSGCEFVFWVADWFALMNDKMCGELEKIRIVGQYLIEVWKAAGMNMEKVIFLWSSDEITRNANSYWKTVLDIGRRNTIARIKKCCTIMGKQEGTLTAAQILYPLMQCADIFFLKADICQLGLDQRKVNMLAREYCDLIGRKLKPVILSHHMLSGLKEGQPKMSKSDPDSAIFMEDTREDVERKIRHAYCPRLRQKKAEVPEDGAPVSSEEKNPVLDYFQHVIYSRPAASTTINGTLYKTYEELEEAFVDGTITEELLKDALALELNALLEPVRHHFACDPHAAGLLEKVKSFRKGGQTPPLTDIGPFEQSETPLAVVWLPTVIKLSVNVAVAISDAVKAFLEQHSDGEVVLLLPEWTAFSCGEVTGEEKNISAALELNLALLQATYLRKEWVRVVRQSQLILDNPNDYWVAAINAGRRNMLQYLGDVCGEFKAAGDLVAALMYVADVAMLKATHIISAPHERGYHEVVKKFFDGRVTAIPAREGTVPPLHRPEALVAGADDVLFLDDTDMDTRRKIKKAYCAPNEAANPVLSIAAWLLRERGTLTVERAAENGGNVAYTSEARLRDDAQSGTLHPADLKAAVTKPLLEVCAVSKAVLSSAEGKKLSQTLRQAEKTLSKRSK
The assay can be described thus: Trypanosoma cruzi tyrosyl tRNA synthetase (TcYRS) _High Tyrosine SOP. Note: in the data most compounds retested in dose-response had high values. Type of assay: functional. As to conditions: 30 µM.

The target in assay [10] is T4, Tyrosyl-tRNA synthetase, putative (Trypanosoma cruzi (strain CL Brener)). The assay can be described thus: Trypanosoma cruzi tyrosyl tRNA synthetase (TcYRS) SOP. Type of assay: functional. As to conditions: 30 µM.
The target of assay [11] is Chromo domain-containing protein 1 (Saccharomyces cerevisiae (strain ATCC 204508 / S288c) (Baker's yeast)) (UniProt P32657). The assay can be described thus: ScCHD-1 Enzyme Inhibition Assay. Note: in the data most compounds retested in dose-response had high values. Type of assay: functional. The following applies: 30 µM.

SMILES strings stand for the structures. For some of these results: Results with a measured potency or affinity are listed apart.

Sequence of Protein translocase subunit SecA (Escherichia coli (strain K12)) (P10408 whole entry): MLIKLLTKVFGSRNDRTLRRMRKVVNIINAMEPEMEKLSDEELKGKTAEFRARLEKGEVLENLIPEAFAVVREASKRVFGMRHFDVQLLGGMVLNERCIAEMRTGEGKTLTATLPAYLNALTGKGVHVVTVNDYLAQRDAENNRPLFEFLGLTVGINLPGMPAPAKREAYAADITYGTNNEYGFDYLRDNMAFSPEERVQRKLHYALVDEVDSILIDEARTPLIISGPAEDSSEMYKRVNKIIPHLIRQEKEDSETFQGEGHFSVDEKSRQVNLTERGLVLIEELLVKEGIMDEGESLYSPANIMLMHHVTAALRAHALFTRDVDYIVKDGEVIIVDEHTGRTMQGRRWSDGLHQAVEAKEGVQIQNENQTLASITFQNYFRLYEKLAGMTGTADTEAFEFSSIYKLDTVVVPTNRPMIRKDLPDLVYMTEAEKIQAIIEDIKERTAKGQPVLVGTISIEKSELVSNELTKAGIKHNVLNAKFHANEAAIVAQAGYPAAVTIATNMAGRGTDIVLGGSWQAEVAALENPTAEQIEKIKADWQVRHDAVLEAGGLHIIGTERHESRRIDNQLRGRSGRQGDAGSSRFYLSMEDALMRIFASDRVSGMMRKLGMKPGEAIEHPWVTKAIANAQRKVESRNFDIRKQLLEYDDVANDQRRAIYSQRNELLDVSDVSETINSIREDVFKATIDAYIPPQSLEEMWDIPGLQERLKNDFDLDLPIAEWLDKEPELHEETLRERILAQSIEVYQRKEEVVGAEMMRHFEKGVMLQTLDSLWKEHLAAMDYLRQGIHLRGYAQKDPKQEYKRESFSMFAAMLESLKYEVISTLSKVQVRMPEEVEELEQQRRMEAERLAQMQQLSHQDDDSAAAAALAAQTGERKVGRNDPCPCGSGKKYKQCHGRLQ
Sequence of Sialic acid-binding Ig-like lectin 9 (Homo sapiens) (Q9Y336 whole entry): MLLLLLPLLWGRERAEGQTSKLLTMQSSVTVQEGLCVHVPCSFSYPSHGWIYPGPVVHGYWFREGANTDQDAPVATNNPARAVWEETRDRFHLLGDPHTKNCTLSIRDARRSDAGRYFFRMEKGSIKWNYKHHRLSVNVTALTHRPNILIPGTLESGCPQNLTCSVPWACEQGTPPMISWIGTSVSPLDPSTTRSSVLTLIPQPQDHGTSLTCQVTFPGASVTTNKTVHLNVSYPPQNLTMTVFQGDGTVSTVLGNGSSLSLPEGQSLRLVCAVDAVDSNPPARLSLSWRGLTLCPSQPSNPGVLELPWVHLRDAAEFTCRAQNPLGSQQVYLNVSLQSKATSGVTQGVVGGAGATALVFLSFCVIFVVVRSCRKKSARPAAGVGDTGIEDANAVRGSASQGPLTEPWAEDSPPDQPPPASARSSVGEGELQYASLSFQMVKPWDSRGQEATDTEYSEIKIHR
Sequence of Chromo domain-containing protein 1 (Saccharomyces cerevisiae (strain ATCC 204508 / S288c) (Baker's yeast)) (P32657 whole entry, the tested form may be a part): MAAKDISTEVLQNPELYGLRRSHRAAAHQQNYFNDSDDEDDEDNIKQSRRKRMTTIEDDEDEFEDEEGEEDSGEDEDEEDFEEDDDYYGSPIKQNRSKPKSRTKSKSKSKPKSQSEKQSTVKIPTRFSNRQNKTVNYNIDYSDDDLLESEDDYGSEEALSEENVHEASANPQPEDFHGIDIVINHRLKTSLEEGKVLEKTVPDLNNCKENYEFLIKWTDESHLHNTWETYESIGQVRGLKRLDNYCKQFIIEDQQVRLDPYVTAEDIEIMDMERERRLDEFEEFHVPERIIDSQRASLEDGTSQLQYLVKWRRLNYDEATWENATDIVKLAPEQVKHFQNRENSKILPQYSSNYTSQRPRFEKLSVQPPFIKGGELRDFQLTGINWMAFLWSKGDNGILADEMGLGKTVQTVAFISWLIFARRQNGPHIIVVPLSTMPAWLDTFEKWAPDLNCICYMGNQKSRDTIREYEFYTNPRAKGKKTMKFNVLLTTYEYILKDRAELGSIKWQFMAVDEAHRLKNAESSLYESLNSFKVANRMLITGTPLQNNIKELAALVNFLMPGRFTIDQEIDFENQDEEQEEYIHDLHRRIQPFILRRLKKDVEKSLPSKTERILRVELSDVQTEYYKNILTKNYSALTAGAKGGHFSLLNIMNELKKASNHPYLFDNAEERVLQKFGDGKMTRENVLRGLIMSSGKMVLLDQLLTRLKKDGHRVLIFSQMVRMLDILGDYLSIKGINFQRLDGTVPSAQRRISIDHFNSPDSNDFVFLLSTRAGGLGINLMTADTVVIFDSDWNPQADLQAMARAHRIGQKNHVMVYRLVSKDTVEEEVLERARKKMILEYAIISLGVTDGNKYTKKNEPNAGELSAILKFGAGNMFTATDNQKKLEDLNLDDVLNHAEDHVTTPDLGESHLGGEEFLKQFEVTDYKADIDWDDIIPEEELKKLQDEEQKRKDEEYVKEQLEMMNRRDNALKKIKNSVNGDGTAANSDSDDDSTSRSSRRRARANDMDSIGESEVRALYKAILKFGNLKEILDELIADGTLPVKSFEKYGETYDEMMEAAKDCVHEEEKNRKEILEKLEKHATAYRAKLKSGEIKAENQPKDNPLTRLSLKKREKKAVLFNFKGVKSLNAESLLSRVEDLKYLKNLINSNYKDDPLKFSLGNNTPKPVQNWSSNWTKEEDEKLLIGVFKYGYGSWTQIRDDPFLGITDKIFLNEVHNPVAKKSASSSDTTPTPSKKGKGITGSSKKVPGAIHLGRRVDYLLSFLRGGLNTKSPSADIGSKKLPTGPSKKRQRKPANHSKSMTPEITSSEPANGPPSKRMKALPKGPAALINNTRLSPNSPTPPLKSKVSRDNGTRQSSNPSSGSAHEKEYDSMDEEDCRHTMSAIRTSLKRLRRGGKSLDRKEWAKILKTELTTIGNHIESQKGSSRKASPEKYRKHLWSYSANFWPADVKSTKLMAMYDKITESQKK

In the case of `Cc1nc(C2CCCN(C(=O)c3cc(Cl)c[nH]3)C2)no1` (stereo not drawn), the Percent Effect is -5.67% in [1]; 12.7% in assay [2]; -0.617% in assay [3]; 10.9% in assay [4]; 3.87% in assay [5]; -6.46% in assay [6]. Besides, the Percent Effect in assay [7] was 1.88%; in assay [8] it was -5.6%; in [9], 5.42%; in [10] it was 13.9%; in [11] it was -7.78%.

On to `NC(=O)c1ccc(N2CCCCC2)c(NC(=O)c2cncc(Br)c2)c1`, for which the Percent Effect in assay [1] is -3.53%; in assay [2], 5.2%; in assay [3], 10.4%; in [4], 12.7%; in assay [5] it was 2.06%; in assay [6], -78.6%. In addition, the Percent Effect is 12.5% in [7]; 35.7% in assay [8]; 3.23% in [9]; 11.1% in assay [10]; -2.92% in assay [11].

For the compound `COc1cc2cc(C(=O)O)n(C)c2c(OC)c1OC`, the Percent Effect in assay [1] is 2.1%; in assay [2], -9.33%; in assay [3] it was 13.7%; in [4], 8.78%; in assay [5], -4.71%; in assay [6] it was -5.46%. Moreover, the Percent Effect in assay [7] was 13.9%; in assay [8] it was 1.84%; in [9] it was -3.17%; in assay [10], -5.13%; in assay [11], -10%.

Turning to `O=C(N1CCCCC1)N1CCN(CC(O)c2ccc(F)cc2)CC1` (stereo not drawn), the Percent Effect was -0.539% in assay [1]; 13.2% in assay [2]; -0.12% in assay [3]; 5.2% in [4]; -4.51% in assay [5]; 4.21% in assay [6]. The Percent Effect in assay [7] was 4.84%; in assay [8], 20.8%; in assay [9], 8.33%; in [10], 17.1%; in [11], -5.09%.

As to `CC(O)CN1CCN(C(=O)c2cc3ccccc3[nH]c2=O)CC1` (stereo not drawn), the Percent Effect was -2.78% in assay [1]; 2.63% in assay [2]; -2.27% in assay [3]; 10.3% in assay [4]; -3.8% in assay [5]; -4.73% in [6]. For the same compound, the Percent Effect was 13.1% in [7]; -25.9% in assay [8]; 1.06% in assay [9]; -5.2% in assay [10]; -3.52% in assay [11].

Take `CC(Cn1cncn1)NCc1nncn1C1CCCCC1` (stereo not drawn): the Percent Effect in assay [1] was -0.337%; in assay [2] it was 6.94%; in assay [3] it was -10.2%; in assay [4] it was 13.3%; in assay [5], 0.0972%; in assay [6], 12.4%. Moreover, the Percent Effect is 14.4% in [7]; -15.2% in assay [8]; 8.42% in assay [9]; 15.4% in assay [10]; -5.04% in assay [11].

Consider `COc1cc(CN(C(=O)Nc2cccnc2OC)C2CC2)ccc1O`, for which the Percent Effect was -3.67% in [1]; 2.6% in assay [2]; 7.29% in [3]; 11.9% in [4]; -2.25% in assay [5]; -0.712% in assay [6]. Moreover, the Percent Effect is 5.91% in [7]; 23.5% in assay [8]; 3.88% in assay [9]; 12.2% in [10]; -4.72% in assay [11].

As to `CC(=O)N1CCN(C(=O)CCCc2nc(C(C)C)no2)CC1`, the Percent Effect was -1.74% in [1]; 15.2% in assay [2]; 2.62% in [3]; -11.8% in assay [4]; -10.1% in [5]; 4.56% in assay [6]. Also, the Percent Effect is 8.44% in assay [7]; 37.4% in [8]; -0.493% in assay [9]; -1.27% in assay [10]; -5.47% in assay [11].

Values taken from ChEMBL document CHEMBL3988442, “University of Dundee, Small-Polar-MMV Screening Library” (2021).
